PubChem BioAssay (NCI)
Compounds without any hit were thinned out: in the full panel of roughly 83,000, 20% have a hit.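 Percent growth is the endpoint: 0 to 100 indicates growth inhibition (40 means 60% inhibition), 0 means no net growth, and negative values indicate cell death.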 Values without a mark were called inactive. Activity calls are given as the source filed them.

system: OVCAR-5 ovarian; assay: NCI-60 one-dose screen, 48 h (100 = growth as untreated, 0 = no growth, -100 = all killed); conditions: 10 µM unless noted
Description: Growth inhibition of the OVCAR-5 human tumor cell line is measured as a screen for anti-cancer activity. Cells are grown in 96 well plates and exposed to the test compound for 48 hours. Compounds are tested at a single concentration, which is 10^-5 M for most compounds. The reported endpoint is percent growth (GI% or GIPRCNT), where numbers from 0 - 100% represent growth inhibition, and numbers from -100% - 0 represent cell death. For example, a value of 40 represents 60% growth inhibition. A value of 0 means no net growth occurred over the course of the experiment. A value of -40 indicates 40% of cells at the beginning of the experiment died by the end of the experiment. A value of -100 means all cells are dead at the end of the experiment.
NCI-60 Human Tumor Cell Lines Screen was performed using the standard one-dose NCI protocol, which is described in more detail at https://dtp.cancer.gov/discovery_development/nci-60/default.htm.
Compounds with GIPRCNT values below 10 were considered active. Activity score was based on GIPRCNT using the following formula: […]
Score is 0 for GIPRCNT values of 100 or above, 50 for GIPRCNT values of 0, and 100 for GIPRCNT values of -100.

Structure (SMILES)	growth
COC1=CC(=O)C[C@@H](C)[C@]12Oc1c(Cl)c(OC)cc(OC)c1C2=O	90.7%
COc1cc(-c2n/c(=C\c3c(O)[nH]c4ccc(Cl)cc34)cc3c2=Nc2ccccc2-3)cc(OC)c1OC	88.6%
C=C(C)[C@@H]1CC[C@]2(C(=O)NC3CCCCC3)CC[C@]3(C)[C@H](CC[C@@H]4[C@@]5(C)CCCNC(C)(C)[C@@H]5CC[C@]43C)[C@@H]12	82.8%
Cc1ccc(-c2c(-c3ccccc3)c(=O)oc3ccc(C)cc23)cc1	113%
O=S(=O)(NCCCNc1cc(-c2c(-c3cccc(O)c3)nc3sccn23)ccn1)c1cccc(Cl)c1	107%
O=C(O)C1CCC(=O)N1C(=O)OCc1ccccc1 (stereo not given)	92.6%
CCCCCCCCCCN(CCCCCCCCCC)CC(=O)c1ccc2cc(Br)c3ccccc3c2c1	95.3%
CNC(=O)c1cc(Oc2cccc3nc(Nc4ccc(F)c(Cl)c4)ccc23)ccn1	91.9%
Clc1cccc(Cl)c1C(Nc1nc2ccccc2s1)Nc1nc2ccccc2s1	90.3%
O=C(NC(Cc1nnc2n(Cc3ccccc3)c(=O)c3c4c(sc3n12)CCCC4)c1ccc(Cl)cc1)c1ccccc1 (stereo not given)	104%
CC1(C)OC2C(CO[Si](C)(C)C(C)(C)C)OC(n3c(I)c(C#C[Si](C)(C)C)c(=O)[nH]c3=O)C2O1 (stereo not given)	92.6%
COc1cccc(-c2nn(-c3ccccc3)cc2-c2ccnc(NCCNC(=O)c3ccccc3)c2)c1	102%
O=c1[nH][n+](-c2ccc(Cl)cc2)no1	77%
COc1cccc(-c2nn(-c3ccccc3)cc2-c2ccnc(NCCNC(=O)Nc3cccc(C(F)(F)F)c3)c2)c1	58.4%
COC(=O)c1c2c(c(C)[n+]([O-])c1C)C(=O)C(NCc1ccc(F)cc1)=CC2=O	46.2%
OC(c1cccc(-n2ccc(C(F)(F)F)n2)c1)c1cnccc1NC1CCCCCC1 (stereo not given)	15.2%
COc1ccc(NC(=O)CSc2nnc(-c3cc(-c4ccccc4)nc4ccccc34)n2-c2ccccc2)cc1	99.2%
Cn1c(-c2c(N)n(Cc3cccnc3)c3nc(C#N)c(C#N)nc23)nc2ccccc21	78%
COc1ccc(-c2nc(SCCC(C)C)nc(N/N=C\c3ccccc3O)c2C#N)cc1	99.7%
CCC(CO)Nc1nc2ccc(Cl)cc2c2ccccc12 (stereo not given)	66.9%

Structure (SMILES)	growth
Cc1nn(-c2ccccc2)c2nc3c(c(-c4ccc(Cl)cc4)c12)CNC1(CCSCC1)N3	98.2%
Cc1nc2c(c(N3CCCc4ccccc43)n1)CCC2	48.3%
Cc1ccc(S(=O)(=O)N/N=C\c2cc(Cl)ccc2O)cc1	82%
Cc1c(O)cc(-c2cnc(N/N=C\c3ccc(Cl)cc3)s2)c(O)c1C	102%
O=C(Nc1ccc(Cl)cc1)Nc1ccc(Cl)c(C(F)(F)F)c1	1.37% (active)
O=C(Cc1ccc(F)c(F)c1)Nc1cc(C2(C(F)(F)F)CC2)nn1Cc1ccccc1	2.55% (active)
N#Cc1c(-c2cccc(Cl)c2)cc(-c2cccc(F)c2)[nH]c1=O	95.8%
N#Cc1c(N)nc2c(C#N)c(NC(=O)c3ccccc3)nn2c1-c1ccccc1	105%
O=c1c2cc(F)ccc2sc2c(NCCN3CCCCC3)nc3ccccc3c12	69.3%
NC(=S)Nc1cccc(O)c1	96.3%
O=C1/C(=C2/C=Nc3ccccc32)N(O)c2ccccc21	78.2%
O=C(Nc1cccc(Cl)c1)c1cc(N=Nc2ccc([N+](=O)[O-])cc2Cl)ccc1O	112%
Oc1ccc(CN2CCC(N3CCOCC3)CC2)c2cccnc12	48.8%
O=[N+]([O-])c1ccc(Sc2cccc[n+]2[O-])c2nonc12	120%
COc1ccc(C2C(c3nn[nH]n3)=C(N)Oc3c2ccc2ccccc32)cc1 (stereo not given)	104%
OC(COc1ccccc1Cl)COc1ccccc1Cl	81.9%
N#C/C(=C\c1ccc2c(c1)OCO2)n1nnc2cc(F)c(F)cc21	96.8%
COc1cccc(-c2nn(-c3ccccc3)cc2-c2ccnc(NCCCNC(=O)c3ccc(F)cc3)c2)c1	85.4%
CC1(c2ccccc2)NC(=O)N(NC(=O)CSc2nc(-c3cccs3)nc3ccccc23)C1=O (stereo not given)	76.7%
C=C1C(=O)O[C@H]2[C@H]1CC/C(CNC(=O)/C=C/c1ccc(Cl)cc1Cl)=C\CC[C@@]1(C)O[C@@H]21	-31.9% (active)
